Measured values as given in the supplement of paper PMC7556523.

The compounds below were run on Sporothrix brasiliensis CBS 133006 (assay: growth inhibition relative to untreated control; higher = more growth inhibition (more antifungal activity), active = 80 or more; extreme values may be limits of the assay). Conditions: 1 µM; 48 h.
How it was run: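 Before testing, the reference isolates were kept in brain heart infusion broth with 2% glucose at 36°C for 7 days to give yeast-form cells. These cells, at 1 x 10^5 CFU/ml, received library compounds at a final 1 μM and were held 48 h at 35°C in 5% CO2. Growth was checked by eye under an inverted light microscope and quantified spectrophotometrically in quadruplicate, and the value is percent growth inhibition versus untreated cells.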
In the case of CNC(=O)c1nn(C)c2c1C(C)(C)Cc1cnc(Nc3ccc(N4CCN(C)CC4)cc3)nc1-2, the growth inhibition is reported as 37.5% (inactive). Cc1[nH]c2ccccc2c1C(c1cccs1)N1CCN(C)CC1 (stereo not given) was tested, and the growth inhibition was 4.75% (inactive). For CCCn1nnc(NC(=O)COc2ccc(C3CCCCC3)cc2)n1, the growth inhibition was 13.2% (inactive). With CC1CS(=O)(=O)CCN1/N=C/c1ccc([N+](=O)[O-])o1 (stereo not given) the growth inhibition was 6% (inactive). In the case of COC(=O)c1c(NC(=O)c2c(F)c(F)c(F)c(F)c2F)sc2c1CCCCC2, the growth inhibition is reported as 13.8% (inactive). COc1cccn2c(C(=O)N3CCCCC3)c(C(F)(F)F)nc12 was tested, and the growth inhibition was 8.75% (inactive). In the case of CCOC(=O)c1c(NC(=O)c2c(F)c(F)c(F)c(F)c2F)sc(C(N)=O)c1C, the growth inhibition is reported as 13.8% (inactive). For COc1ccccc1CNC(=O)c1cc(C2CC2)nc2c1cnn2C(C)C, the growth inhibition was 27.8% (inactive). With Cc1ccc2oc(-c3cc(NC(=O)Cc4ccccc4)ccc3Cl)nc2c1 the growth inhibition was 14.5% (inactive). COc1ccc(Nc2ccccc2NC(=O)c2ccc(O)nc2)cc1 was tested, and the growth inhibition was 14.2% (inactive). With CCc1ccc([C@@H]2C[C@H](C(F)(F)F)n3ncc(C(=O)NCc4ccc(OC)cc4)c3N2)cc1 the growth inhibition was 15.5% (inactive). With O=C(NCc1ccco1)N1CCN(Cc2ccc(Cl)s2)CC1 the growth inhibition was 0% (inactive). CCN(CC)C(=O)N1CCN(C)CC1 was tested, and the growth inhibition was 4% (inactive). In the case of COc1ccc(C2=NCCN2)cc1-c1cn(-c2cccc(C3=NCCN3)c2)nn1, the growth inhibition is reported as 12.8% (inactive). For Cc1[nH]c2cc(F)cc(F)c2c(=O)c1-c1ccc(Oc2ccc(OC(F)(F)F)cc2)cc1, the growth inhibition was 2.25% (inactive).
